Values joined by “and” are separate entries in the source; they are usually repeats but may differ in a detail not shown here. Equal entries are not always repeated. Inconclusive results are not listed. Active and inactive are the calls of the source. Calls follow the shape of the dose curve; as a rule, active = well fitted inhibition curve with a large enough effect; inconclusive = small, poorly fitted or top-dose-only effect; inactive = flat fitted curve, though single readings scatter.
Assays:
CRL-7250 = normal cell line; test: Cytotoxic Profiling of Annotated Libraries Using Quantitative High-Throughput Screening (AID 1296008); settings: Five cell lines viability, CellTiter-Glo ATP luminescence, 48-72 h; max response: active compounds read low; as to max response: % is scaled to controls: 0 for no effect and ±100 for the full control effect
Outline: (§1)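 Cytotoxicity was measured as CellTiter-Glo ATP luminescence, read after 10 min at room temperature. Compound treatment of the cells lasted 48 or 72 hr at 37 degrees Celsius in a qHTS format.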

HEK293 = test: as above; settings: Five cell lines viability, CellTiter-Glo ATP luminescence, 48-72 h; max response: active compounds read low
Outline: as §1

HaCat = test: as above; settings: Five cell lines viability, CellTiter-Glo ATP luminescence, 48-72 h; max response: active compounds read low
Outline: as §1

PC26 = test: qHTS profiling for inhibitors of Plasmodium falciparum proliferation (AID 504749); settings: P. falciparum in erythrocytes, SYBR Green DNA, 72 h; series mostly up to 28.7 µM
Outline: (§2)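 Three-day growth assay of blood-stage parasites in erythrocytes (0.3% parasitemia, 2.5% hematocrit) at 37 C, 5% CO2, quantified by SYBR Green DNA staining after overnight detergent lysis.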

PC49 = test: as above; settings: P. falciparum in erythrocytes, SYBR Green DNA, 72 h; series mostly up to 28.7 µM
Outline: as §2

SC27B = test: as above; settings: P. falciparum in erythrocytes, SYBR Green DNA, 72 h; series mostly up to 28.7 µM
Outline: as §2

TAB109 = test: as above; settings: P. falciparum in erythrocytes, SYBR Green DNA, 72 h; series mostly up to 28.7 µM
Outline: as §2

TAB113 = test: as above; settings: P. falciparum in erythrocytes, SYBR Green DNA, 72 h; series mostly up to 28.7 µM
Outline: as §2

TAB165 = test: as above; settings: P. falciparum in erythrocytes, SYBR Green DNA, 72 h; series mostly up to 28.7 µM
Outline: as §2

W2 = test: as above; settings: P. falciparum in erythrocytes, SYBR Green DNA, 72 h; series mostly up to 28.7 µM
Outline: as §2
Also: nearly all actives have a fitted effect of over 60% in size.
Potency is read from the fitted curve at half-maximal effect.

CC1OC(O[C@H]2[C@@H](O)C[C@@]3(C)C([C@H](O)C[C@]4(C)C3CC=C3C5CC(C)(C)CC[C@]5(C(=O)OC5OC(CO)C(O)C(O)C5OC5OCC(OC6OCC(OC7OCC(O)C(O)C7O)C(O)C6O)C(OC6OCC(O)(CO)C6O)C5O)CC[C@]34C)[C@]2(C)CO)C(O)C(O)C1O (stereo partly drawn)
inactive: outcome (CRL-7250) | outcome (HEK293) | outcome (HaCat)

CN(NC(=O)CC(=O)NN(C)C(=S)c1ccccc1)C(=S)c1ccccc1
inactive: outcome (HaCat)
active: Potency (CRL-7250) 66 nM | Potency (HEK293) 11.6 nM and 13.2 nM

CC(=O)OC[C@]12[C@H](OC(C)=O)C(=O)[C@@H]3[C@@H](OC(C)=O)[C@@]14O[C@@]3(C)COC(=O)c1cccnc1[C@@H](C)[C@H](C)C(=O)O[C@@H]([C@H](OC(C)=O)[C@@H]2OC(C)=O)[C@]4(C)O
inactive: max response (CRL-7250) 2.64% | outcome (HEK293) | outcome (HaCat)

C1CCN2CC3C[C@@H](CN4CCCC[C@@H]34)[C@H]2C1
inactive: max response (CRL-7250) 3.38% | outcome (HEK293) | outcome (HaCat)

C/C=C/C=C/C=C/C(=O)O[C@@H]1[C@@H](OC)C2=C(C(=O)N(C(C)C(=O)O)C2)[C@@]2(C)CCCC(C)(C)[C@H]12 (stereo partly drawn)
inactive: max response (CRL-7250) -1.32% | outcome (HEK293) | outcome (HaCat)

C[C@]12C=CC(=O)C=C1CC[C@@H]1[C@@H]2[C@@H](O)C[C@@]2(C)[C@H]1CC[C@]2(O)C(=O)COC(=O)CCC(=O)O
inactive: max response (CRL-7250) 2.71% | max response (HEK293) -0.357% | outcome (HaCat)

COc1cc([C@H]2OC[C@@H]3[C@@H](c4ccc(O[C@@H]5O[C@H](CO)[C@@H](O)[C@H](O)[C@H]5O)c(OC)c4)OC[C@]23O)ccc1O
inactive: max response (CRL-7250) -6.95% | outcome (HEK293) | outcome (HaCat)

CC[C@@H](c1ccc(F)c(F)c1)n1c(C(=O)OC)c(-c2ccno2)[nH]c1=S
inactive: max response (CRL-7250) -7.34% | outcome (HEK293) | outcome (HaCat)

COCC(=O)N1CCc2cc(-c3csc(NC(=O)c4cc(OC)cc(OC)c4)n3)ccc21
inactive: outcome (CRL-7250) | outcome (HEK293) | max response (HaCat) -4%

C/C(=C\CO)CC/C=C(\C)C(=O)O[C@H]1[C@H](OC2OC=C(C(=O)O)C3CCC(C)(O)C23)O[C@H](CO)[C@@H](O)[C@@H]1O (stereo partly drawn)
inactive: max response (CRL-7250) -10.5% | outcome (HEK293) | max response (HaCat) 1.01%

CC(=O)OCC(=O)O[C@@H]1[C@H]2[C@@H](OC(=O)c3ccccc3)[C@@H](C)C[C@]2(O)[C@H](OC(C)=O)C2(C)[C@H]3CC(C)(C)C(=O)[C@@H]3CC1(OC(C)=O)[C@@H]2OC(C)=O (stereo partly drawn)
inactive: max response (CRL-7250) -0.187% | outcome (HEK293) | outcome (HaCat)

Oc1ccc([C@H]2COc3cc(O)ccc3C2)cc1
inactive: outcome (CRL-7250) | outcome (HEK293) | outcome (HaCat)

Cc1nnc(C(C)C)n1C1CC2CCC(C1)N2CCC(NC(=O)C1CCC(F)(F)CC1)c1ccccc1 (stereo not drawn)
inactive: max response (CRL-7250) -10.9% | outcome (HEK293) | outcome (HaCat)

CC1=C(CC(=O)O)c2cc(F)ccc2C1=Cc1ccc(S(C)(=O)=O)cc1
inactive: outcome (CRL-7250) | outcome (HEK293) | max response (HaCat) -6.44%

Nc1nonc1C(=Nc1ccc(F)c(Cl)c1)NO
inactive: max response (CRL-7250) -22.8% | outcome (HEK293) | max response (HaCat) -3.71%

C[C@H]1[C@H](C)CC[C@]2(C(=O)O[C@@H]3O[C@H](CO)[C@@H](O)[C@H](O)[C@H]3O)CC[C@]3(C(=O)O)C(=CCC4[C@@]5(C)CC[C@H](O[C@@H]6O[C@H](CO)[C@@H](O)[C@H](O)[C@H]6O)C(C)(C)C5CC[C@]43C)[C@H]12 (stereo partly drawn)
inactive: max response (CRL-7250) 3.01% | outcome (HEK293) | outcome (HaCat)

O=C(NN1CCCCC1)c1nn(-c2ccc(Cl)cc2Cl)c(-c2ccc(C#Cc3ccc(C(F)(F)F)cc3)s2)c1CNS(=O)(=O)N1CCCC1
inactive: max response (CRL-7250) -7.83% | outcome (HEK293) | outcome (HaCat)

COc1cc(C(C)=O)ccc1O[C@@H]1O[C@H](CO[C@@H]2O[C@@H](C)[C@H](O)[C@@H](O)[C@H]2O)[C@@H](O)[C@H](O)[C@H]1O
inactive: max response (CRL-7250) -2.17% | outcome (HEK293) | outcome (HaCat)

CCCCC/C=C\C/C=C\CCCCCCCC(=O)O
inactive: Potency (PC26) | Potency (PC49) | Potency (SC27B) | Potency (TAB109) | Potency (TAB113) | Potency (TAB165) | Potency (W2)

COC(=O)[C@H]1[C@H]2C[C@@H]3c4[nH]c5ccccc5c4CCN3C[C@H]2C[C@@H](OC(=O)c2cc(OC)c(OC)c(OC)c2)[C@@H]1OC
active: Potency (PC26) 269 nM | Potency (PC49) 251 nM | Potency (SC27B) 355 nM | Potency (TAB109) 398 nM | Potency (TAB113) 282 nM | Potency (TAB165) 178 nM | Potency (W2) 151 nM

— PubChem BioAssay (NCATS)
